Laboratory results from the supplement of paper PMC8975748.
Where a name gives a salt, the structure may show the parent alone. ± gives the standard deviation of the averaged measurements.

Experiments:
[1] = system: Saccharomyces cerevisiae BY4741 SeMeCo community; assay: mean cell size (pixel area) (pixels); higher = larger cells; details: 10 µM; 24 h; SM minimal medium
In short: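 A fluorescent Saccharomyces cerevisiae BY4741 community carrying four plasmids was used, with each plasmid complementing one auxotrophy and bearing a fluorescent marker. An overnight preculture at OD600 = 1.0 was diluted to OD600 = 0.3, and 70 µl went into 384-well plates acoustically predosed with drug (final 10 µM) in SM medium for 24 h. After paraformaldehyde fixation, cells were imaged by automated confocal microscopy and analysed in Harmony, giving the mean cell pixel area per well. Each value is the average of 3 replicates. Same SeMeCo high-content imaging drug screen: Selleck FDA-approved drugs at 10 µM, 24 h in SM medium, 384-well plates, 3 replicates.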

[2] = system: Saccharomyces cerevisiae BY4741 SeMeCo community; assay: z-score of prototroph abundance vs DMSO median; higher = larger share of this subpopulation than in DMSO controls; details: 10 µM; 24 h; SM minimal medium; subpopulation (auxotrophy): Prototroph
In short: (§1)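 A Saccharomyces cerevisiae BY4741 community carried four plasmids, each restoring one auxotrophy and encoding a distinct fluorescent protein. It was pre-grown overnight to OD600 1.0, diluted to 0.3, and 70 µl was added to 384-well plates acoustically predosed with library drugs (10 µM final), then grown 24 h in minimal SM medium. Cells were paraformaldehyde-fixed and imaged by automated confocal microscopy, with single-auxotroph fluorescent strains setting thresholds and autofluorescence correction. Each subpopulation's abundance was scored as a z-score against the vehicle-well median.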

[3] = system: Saccharomyces cerevisiae BY4741 SeMeCo community; assay: z-score of subpopulation abundance vs DMSO median, subpopulation auxotrophic for M; higher = larger share of this subpopulation than in DMSO controls; details: 10 µM; 24 h; SM minimal medium; subpopulation (auxotrophy): M
In short: as §1

[4] = system: Saccharomyces cerevisiae BY4741 SeMeCo community; assay: z-score of subpopulation abundance vs DMSO median, subpopulation auxotrophic for L; higher = larger share of this subpopulation than in DMSO controls; details: 10 µM; 24 h; SM minimal medium; subpopulation (auxotrophy): L
In short: as §1

[5] = system: Saccharomyces cerevisiae BY4741 SeMeCo community; assay: z-score of subpopulation abundance vs DMSO median, subpopulation auxotrophic for H; higher = larger share of this subpopulation than in DMSO controls; details: 10 µM; 24 h; SM minimal medium; subpopulation (auxotrophy): H
In short: as §1

[6] = system: Saccharomyces cerevisiae BY4741 SeMeCo community; assay: z-score of subpopulation abundance vs DMSO median, subpopulation auxotrophic for LU; higher = larger share of this subpopulation than in DMSO controls; details: 10 µM; 24 h; SM minimal medium; subpopulation (auxotrophy): LU
In short: as §1

[7] = system: Saccharomyces cerevisiae BY4741 SeMeCo community; assay: z-score of subpopulation abundance vs DMSO median, subpopulation auxotrophic for LM; higher = larger share of this subpopulation than in DMSO controls; details: 10 µM; 24 h; SM minimal medium; subpopulation (auxotrophy): LM
In short: as §1

[8] = system: Saccharomyces cerevisiae BY4741 SeMeCo community; assay: z-score of subpopulation abundance vs DMSO median, subpopulation auxotrophic for HM; higher = larger share of this subpopulation than in DMSO controls; details: 10 µM; 24 h; SM minimal medium; subpopulation (auxotrophy): HM
In short: as §1

[9] = system: Saccharomyces cerevisiae BY4741 SeMeCo community; assay: z-score of subpopulation abundance vs DMSO median, subpopulation auxotrophic for HU; higher = larger share of this subpopulation than in DMSO controls; details: 10 µM; 24 h; SM minimal medium; subpopulation (auxotrophy): HU
In short: as §1

[10] = system: Saccharomyces cerevisiae BY4741 SeMeCo community; assay: z-score of subpopulation abundance vs DMSO median, subpopulation auxotrophic for UM; higher = larger share of this subpopulation than in DMSO controls; details: 10 µM; 24 h; SM minimal medium; subpopulation (auxotrophy): UM
In short: as §1

[11] = system: Saccharomyces cerevisiae BY4741 SeMeCo community; assay: z-score of subpopulation abundance vs DMSO median, subpopulation auxotrophic for HLM; higher = larger share of this subpopulation than in DMSO controls; details: 10 µM; 24 h; SM minimal medium; subpopulation (auxotrophy): HLM
In short: as §1

[12] = system: Saccharomyces cerevisiae BY4741 SeMeCo community; assay: z-score of subpopulation abundance vs DMSO median, subpopulation auxotrophic for HUM; higher = larger share of this subpopulation than in DMSO controls; details: 10 µM; 24 h; SM minimal medium; subpopulation (auxotrophy): HUM
In short: as §1

[13] = system: Saccharomyces cerevisiae BY4741 SeMeCo community; assay: z-score of subpopulation abundance vs DMSO median, subpopulation auxotrophic for LUM; higher = larger share of this subpopulation than in DMSO controls; details: 10 µM; 24 h; SM minimal medium; subpopulation (auxotrophy): LUM
In short: as §1

[14] = system: Saccharomyces cerevisiae BY4741 SeMeCo community; assay: z-score of subpopulation abundance vs DMSO median, subpopulation auxotrophic for HLUM; higher = larger share of this subpopulation than in DMSO controls; details: 10 µM; 24 h; SM minimal medium; subpopulation (auxotrophy): HLUM
In short: as §1

[15] = system: Saccharomyces cerevisiae BY4741 SeMeCo community; assay: z-score of subpopulation abundance vs DMSO median, subpopulation auxotrophic for U; higher = larger share of this subpopulation than in DMSO controls; details: 10 µM; 24 h; SM minimal medium; subpopulation (auxotrophy): U
In short: as §1

[16] = system: Saccharomyces cerevisiae BY4741 SeMeCo community; assay: z-score of subpopulation abundance vs DMSO median, subpopulation auxotrophic for HL; higher = larger share of this subpopulation than in DMSO controls; details: 10 µM; 24 h; SM minimal medium; subpopulation (auxotrophy): HL
In short: as §1

Structure (SMILES) | mean cell size [1] | z-score of prototroph abundance [2] | z-score of subpopulation abundance [3] | z-score of subpopulation abundance [4] | z-score of subpopulation abundance [5] | z-score of subpopulation abundance [6] | z-score of subpopulation abundance [7] | z-score of subpopulation abundance [8] | z-score of subpopulation abundance [9] | z-score of subpopulation abundance [10] | z-score of subpopulation abundance [11] | z-score of subpopulation abundance [12] | z-score of subpopulation abundance [13] | z-score of subpopulation abundance [14] | z-score of subpopulation abundance [15] | z-score of subpopulation abundance [16]
N=C(N)NS(=O)(=O)c1ccc(N)cc1 [Sulfaguanidine] | 12.3 ± 0.36 | 1.31 | 0 | -0.1 | -0.42 | -0.67 | -0.87 | -0.09 | -0.96 | -0.62 | -1.22 | -1.13 | -0.49 | -1.13 | – | –
CN1[C@@H]2CC[C@H]1C[C@@H](OC(c1ccccc1)c1ccccc1)C2 [Benztropine mesylate] | 12.38 ± 0.057 | 1.01 | -0.66 | 0.17 | -0.75 | -0.21 | 0.22 | – | -0.54 | -0.32 | -0.44 | -0.47 | – | -0.38 | -0.32 | 0.19
CN(C)CCc1c[nH]c2ccc(C[C@H]3COC(=O)N3)cc12 [Zolmitriptan] | 12.5 ± 0.18 | 0.27 | -0.23 | 0.2 | -0.77 | -0.9 | – | -1.06 | -1.01 | -0.65 | -0.12 | – | -0.64 | 0.15 | – | 0.28
O=C(Nc1cc(Cl)cc(Cl)c1O)c1c(O)c(Cl)cc(Cl)c1Cl [Oxyclozanide] | 12.2 ± 0.31 | 2.11 | -2.38 | -0.21 | – | -0.32 | -0.51 | -2.11 | -1.36 | -1.83 | 0.96 | -0.71 | -0.27 | 2.05 | – | 1.03
CCOc1ccc2nc3cc(N)ccc3c(N)c2c1 [Ethacridine lactate monohydrate] | 12.86 ± 0.11 | – | 5.99 | 1.84 | 4.4 | -7.71 | 4.18 | – | -8.09 | -9.56 | 5.56 | -6.59 | -5.24 | -2.52 | -8.13 | 3.54
C=C1CCC2C(C)(CO)C(O)CCC2(C)C1CC=C1C=COC1=O (stereo unspecified) [Dehydroandrographolide] | – | – | 0.35 | 1.46 | 0.8 | 1.6 | 1.74 | 0.87 | – | 0.16 | 0.5 | 0.26 | 1.23 | 0.91 | -0.43 | 1.67
COc1cc(/C=C/C(=O)N2CCN(CC(=O)N3CCCC3)CC2)cc(OC)c1OC [Cinepazide maleate] | – | -0.19 | 0 | -1.17 | – | 0.47 | -1.06 | -0.1 | 0.48 | 0.61 | -0.01 | -0.05 | -0.41 | -0.53 | 1.16 | –
COC(=O)C1=C(C)NC(C)=C(C(=O)OC(C)(C)CN(C)CCC(c2ccccc2)c2ccccc2)C1c1cccc([N+](=O)[O-])c1 (stereo unspecified) [Lercanidipine] | 12.1 ± 0.16 | -0.62 | 0.27 | 1.24 | 2.07 | 0.17 | 0.9 | 0.81 | 0.16 | -0.89 | 1.04 | 0.23 | 0.13 | 1.54 | – | 2.31
CC(=O)Oc1ccccc1C(=O)O [Aspirin] | 12.5 ± 0.23 | -0.19 | 1.14 | -0.15 | 0.67 | 0.01 | 0.16 | -0.38 | -0.71 | -0.21 | 0.21 | – | -0.25 | -0.5 | -0.25 | 0.18
Oc1c(Cl)cc(Cl)cc1Sc1cc(Cl)cc(Cl)c1O [Bithionol] | 12.4 ± 0.28 | – | -3.78 | -1.47 | 6 | 1.88 | – | -0.03 | – | – | 4.37 | 3.51 | 2.62 | 2.92 | 1.53 | –
O=C(O)c1cc(/N=N/c2ccc(O)c(C(=O)O)c2)ccc1O [Olsalazine Sodium] | 12.63 ± 0.099 | 1.33 | -0.62 | -0.47 | -0.62 | -0.37 | -0.58 | -1.16 | -0.74 | -1.01 | -1.25 | -0.73 | -0.7 | – | -0.08 | -0.76
COc1cc([C@@H]2c3cc4c(cc3[C@@H](O[C@@H]3O[C@@H]5CO[C@@H](C)O[C@H]5[C@H](O)[C@H]3O)[C@H]3COC(=O)[C@H]23)OCO4)cc(OC)c1O [Etoposide] | 12.44 ± 0.11 | -0.82 | 0.21 | 0.2 | 0.15 | 0.39 | 0.96 | 0.36 | – | 0.47 | 0.66 | 0.64 | 0.64 | 1.05 | 0.39 | 0.84
CN(C)CCC=C1c2ccccc2CCc2ccccc21 [Amitriptyline HCl] | 12.3 ± 0.27 | 0.95 | 0.09 | -0.56 | -0.87 | -1.69 | -0.17 | -0.99 | -0.28 | -0.92 | – | -0.75 | -0.91 | -0.81 | -0.21 | -0.48
COc1cccc2c1C(=O)c1c(O)c3c(c(O)c1C2=O)CC(O)(C(=O)CO)CC3OC1CC(N)C(O)C(C)O1 (stereo unspecified) [Doxorubicin (Adriamycin) HCl] | 13.68 ± 0.1 | – | -6.37 | 0.99 | 4.08 | 8.06 | -0.36 | -2.19 | – | 0.38 | 2.16 | 2.39 | – | 12.9 | – | 2.67
Clc1ccc(COC(Cn2ccnc2)c2ccc(Cl)cc2Cl)c(Cl)c1 (stereo unspecified) [Miconazole Nitrate] | 12.3 ± 0.19 | -8.17 | -6.38 | -2.76 | 29.9 | -0.2 | – | 0.3 | 15.7 | 1.18 | 19.4 | 6.7 | – | 9.42 | 3.11 | –
